Records with an inconclusive call do not appear. Calls of active or inactive are those of the source. Calls come from the whole dose curve; as a rule, active = well fitted cell-killing curve with a large enough effect; inconclusive = small, poorly fitted or top-dose-only effect; inactive = flat fitted curve, though single readings scatter.
Assay: Cell Viability - LYMP2-010 (AID 981); note: nearly all actives have a fitted effect of over 55% in size
Settings: LYMP2-010 lymphoblastoid cell viability, qHTS; series mostly up to 92.2 µM; activity, negative = cytotoxicity: at the top concentration
From the text: NIH Chemical Genomics Center [NCGC]
NIH Molecular Libraries Screening Centers Network [MLSCN]
National Institutes of Environmental Health Sciences [NIEHS]
National Toxicology Program [NTP]
We have developed a 1536-well cell-based assay for quantitative high throughput screening (qHTS) against a number of cell lines to determine in vitro cytotoxicity of small molecules. This particular assay uses a human lymphoblastoid cell line (LYMP2-010) purchased from Coriell Institute for Medical Research.
NCGC Assay Protocol Summary:
The CellTiter-Glo luminescent cell viability assay (Promega) is a homogeneous method to measure the number of viable cells in culture. The end point readout of this assay is based on quantitation of intracellular ATP, an indicator of metabolic activity, using the luciferase reaction. Luciferase catalyzes the oxidation of beetle Luciferin to oxyluciferin and light in the presence of ATP. The luminescent signal is proportional to amount of ATP present.
Using the CellTiter-Glo luminescent cell viability assay, the amount of cellular ATP was measured in the lymphoblastoid cell line with complete culture medium following compound treatment for 24 hours. The assay was performed in opaque white Kalypsys 1536-well plates. In the screen, tetraoctylammonium bromide was used as positive control. Library compounds were measured for their ability to cause acute toxicity in the cell line, as reflected by a decrease in intracellular ATP levels, in a concentration-dependent manner. […] AC50 values were determined from concentration-response data modeled with the standard Hill equation.
qHTS protocol for CellTiter Glo lymphoblastoid cellular assay
[Step] [Parameter] [Value] [Description]
1. Reagent; 5 uL; 2500 lymphoblastoid cells/well
2. Time; 5 hr; 37 C incubation
4. Controls; 23 nL; Tetraoctylammonium bromide 6.4pM to 92 uM
5. Time; 24 hr; 37 C incubation
6. Reagent; 5 uL; CellTiter Glo reagent
7. Time; 30 min; Room Temperature
8. Detection; Luminescence; Viewlux plate reader
Keywords: cell viability, cytotoxicity, lymphoblastoid cell line, luminescence, NTPHTS, NTPHTS_NCGC, NIEHS, DSSTox, MLSMR, MLSCN, NIH Roadmap, qHTS, NCGC
% is set by controls: 0 for no effect and ±100 for the full control effect; potency is the fitted concentration of half-maximal effect.

Compound	activity, negative = cytotoxicity	Potency
O=C(O)c1cc(O)c2c(c1)C(=O)c1cccc(O)c1C2=O	-30.6% (inactive)	–
CC1=C(/C=C/C(C)=C/C=C/C(C)=C/C(=O)Nc2ccc(O)cc2)C(C)(C)CCC1	–	50.1 µM (active)
CCCNC(=O)NS(=O)(=O)c1ccc(Cl)cc1	-18.6% (inactive)	–
CC(=O)c1ccc(S(=O)(=O)NC(=O)NC2CCCCC2)cc1	-6.13% (inactive)	–
CN(C)CCC(c1ccccc1)c1ccccn1 (centres undefined)	-12.3% (inactive)	–
CCn1cc(C(=O)O)c(=O)c2ccc(C)nc21	-6.96% (inactive)	–
CC(=O)O[C@]1(C(C)=O)CC[C@H]2[C@@H]3C=C(Cl)C4=CC(=O)[C@@H]5C[C@@H]5[C@]4(C)[C@H]3CC[C@@]21C	-10.5% (inactive)	–
O=C(O)Cc1cccc2ccccc12	-6.57% (inactive)	–
O=C1NC(=O)C(c2ccccc2)(c2ccccc2)N1	-21.9% (inactive)	–
CC/C(=C(\c1ccccc1)c1ccc(OCCN(C)C)cc1)c1ccccc1	–	50.1 µM (active)
O=c1c(-c2ccc(O)cc2)coc2cc(O)ccc12	-22% (inactive)	–
O=c1[nH]cnc2c1ncn2[C@H]1CC[C@@H](CO)O1	-6.29% (inactive)	–
CCCCC1C(=O)N(c2ccccc2)N(c2ccccc2)C1=O	-9.15% (inactive)	–
O=c1c(O)c(-c2ccc(O)cc2)oc2cc(O)cc(O)c12	-7.19% (inactive)	–
